Results taken from the supplement of paper PMC9694430.

Tests used:
Assay in all cases: thermal shift delta Tm vs DMSO control; higher = stronger stabilization (binding)
Settings in all cases: 12.5 µM; protein concentration 2 µM
LOC_OS01G01410-cb001 = tested on: LOC_OS01G01410-cb001
In short: (§1)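 Heating from 25°C to 95°C at 0.05°C/s, fluorescence was recorded for 19.5 μl wells of 2 μM E. coli-expressed, purified rice kinase domain in 100 mM potassium phosphate pH 7.5, 150 mM NaCl, 10% glycerol and 5 × SYPRO Orange with compound in DMSO. Boltzmann fits gave melting temperatures for this differential scanning fluorimetry assay. The shift reported is the mean of three replicates against the DMSO-only protein.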

LOC_OS01G02750-cb003 = tested on: LOC_OS01G02750-cb003
In short: as §1

LOC_OS01G10900-cb004 = tested on: LOC_OS01G10900-cb004
In short: as §1

LOC_OS01G13800-cb001 = tested on: LOC_OS01G13800-cb001
In short: as §1

LOC_OS01G14860-cb001 = tested on: LOC_OS01G14860-cb001
In short: as §1

LOC_OS01G21960-cb002 = tested on: LOC_OS01G21960-cb002
In short: as §1

LOC_OS01G39600-cb002 = tested on: LOC_OS01G39600-cb002
In short: as §1

LOC_OS01G48390-cb002 = tested on: LOC_OS01G48390-cb002
In short: as §1

LOC_OS01G51400-cb002 = tested on: LOC_OS01G51400-cb002
In short: as §1

LOC_OS01G52050-cb004 = tested on: T1, LOC_OS01G52050-cb004
T1 sequence (whole entry): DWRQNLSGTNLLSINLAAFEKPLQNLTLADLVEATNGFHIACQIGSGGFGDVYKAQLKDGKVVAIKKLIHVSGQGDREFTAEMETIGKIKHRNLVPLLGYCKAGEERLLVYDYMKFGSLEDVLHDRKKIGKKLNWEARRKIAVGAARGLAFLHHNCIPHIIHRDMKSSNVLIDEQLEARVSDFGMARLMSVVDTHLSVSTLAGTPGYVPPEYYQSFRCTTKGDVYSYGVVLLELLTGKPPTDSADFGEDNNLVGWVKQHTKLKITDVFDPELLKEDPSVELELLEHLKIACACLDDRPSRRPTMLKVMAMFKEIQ
In short: as §1

LOC_OS01G57100-cb003 = tested on: LOC_OS01G57100-cb003
In short: as §1

LOC_OS01G60330-cb001 = tested on: LOC_OS01G60330-cb001
In short: as §1

LOC_OS01G60700-cb002 = tested on: LOC_OS01G60700-cb002
In short: as §1

LOC_OS01G63280-cb003 = tested on: LOC_OS01G63280-cb003
In short: as §1

LOC_OS01G67340-cb003 = tested on: LOC_OS01G67340-cb003
In short: as §1

LOC_OS01G70970-cb002 = tested on: LOC_OS01G70970-cb002
In short: as §1

LOC_OS02G07810-cb001 = tested on: LOC_OS02G07810-cb001
In short: as §1

LOC_OS02G08530-cb003 = tested on: LOC_OS02G08530-cb003
In short: as §1

LOC_OS02G14120-cb001 = tested on: LOC_OS02G14120-cb001
In short: as §1

LOC_OS02G17970-cb001 = tested on: LOC_OS02G17970-cb001
In short: as §1
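Further: purified Escherichia coli-expressed rice kinase domain construct.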

SMILES	thermal shift delta Tm (LOC_OS01G01410-cb001) [°C]	thermal shift delta Tm (LOC_OS01G02750-cb003) [°C]	thermal shift delta Tm (LOC_OS01G10900-cb004) [°C]	thermal shift delta Tm (LOC_OS01G13800-cb001) [°C]	thermal shift delta Tm (LOC_OS01G14860-cb001) [°C]	thermal shift delta Tm (LOC_OS01G21960-cb002) [°C]	thermal shift delta Tm (LOC_OS01G39600-cb002) [°C]	thermal shift delta Tm (LOC_OS01G48390-cb002) [°C]	thermal shift delta Tm (LOC_OS01G51400-cb002) [°C]	thermal shift delta Tm (LOC_OS01G52050-cb004) [°C]	thermal shift delta Tm (LOC_OS01G57100-cb003) [°C]	thermal shift delta Tm (LOC_OS01G60330-cb001) [°C]	thermal shift delta Tm (LOC_OS01G60700-cb002) [°C]	thermal shift delta Tm (LOC_OS01G63280-cb003) [°C]	thermal shift delta Tm (LOC_OS01G67340-cb003) [°C]	thermal shift delta Tm (LOC_OS01G70970-cb002) [°C]	thermal shift delta Tm (LOC_OS02G07810-cb001) [°C]	thermal shift delta Tm (LOC_OS02G08530-cb003) [°C]	thermal shift delta Tm (LOC_OS02G14120-cb001) [°C]	thermal shift delta Tm (LOC_OS02G17970-cb001) [°C]
CC(C)c1cnn2c(NCc3ccccc3-n3cccn3)nc(OC3CCCNC3)nc12 (stereo not given)	0	1.24	0.29	0.99	0.39	1.47	-0.1	0.28	0.35	0.43	0.42	1.35	1.26	0.47	0.65	0.27	0.85	0.74	-0.11	2.44
COc1cccc(-c2cc(=O)c3ccccc3o2)c1N	1.2	0.8	-0.05	0.1	0.1	-0.03	0.91	-0.01	0.02	0.01	-0.23	0.99	0.39	-0.2	-0.8	0.32	0.94	0.37	-0.3	-0.31
Cc1nc(Nc2n[nH]c3c2CN(C(=O)N[C@H](CN(C)C)c2ccccc2)C3(C)C)c2sccc2n1	0.37	2.46	0.23	-0.4	4.22	2.47	0.6	0.23	0.28	0.94	0.61	-0.15	1.34	0.55	0.06	0.38	0.99	2.37	0.4	0.96
CC1=C(C(=O)Nc2cc3cn[nH]c3cc2F)C(c2ccc(C(F)(F)F)cc2)CC(=O)N1 (stereo not given)	0.57	-0.19	0.11	0.54	0.16	0.33	-0.15	-0.18	-0.23	0	1.21	0.48	0.2	2.09	-0.48	0.04	0.72	0.55	0.25	0.19
COc1cc2ncnc(Nc3cccc(Cl)c3F)c2cc1OC(=O)N1CCN(C)C[C@H]1C	0.74	0.31	0.52	-0.2	0.07	0.37	-0.74	0.45	0.35	-0.17	1.43	1.34	0.77	0.24	0.62	0.55	0.42	0.94	0.64	0.79
CC(=O)c1c(C)c2cnc(Nc3ccc(N4CCNCC4)cn3)nc2n(C2CCCC2)c1=O	0.65	0.74	0.47	-0.38	2.26	0.28	0.65	0.1	0	0.98	-0.7	1.73	0.15	-0.12	1.56	0.58	-0.42	1.29	4.13	0.68
N#Cc1ccc(-c2c(-c3ncn[nH]3)sc(N3CCOCC3)c2C#N)c(F)c1	0.3	0.97	4.91	0.46	0.41	1.16	0.28	0.62	0.12	0.29	0.86	1.05	1.22	0.44	0.56	0.2	0.75	0.69	1.41	1.24
Cc1ccc(Nc2nccc(N(C)c3ccc4c(C)n(C)nc4c3)n2)cc1S(N)(=O)=O [Pazopanib]	2.16	0.45	1.67	-0.48	0.04	0.56	1.25	4.34	0.23	0.91	0.76	3.85	1.11	0.59	0.96	0.44	0.68	1.82	3.43	0.74
Cc1cc(C(C)Nc2ccccc2)c2nc(N3CCOCC3)cc(=O)n2c1 (stereo not given)	1.33	-0.12	0.5	0.23	1.25	0.01	0.8	1.36	0.16	0.56	0.23	1.22	0.52	-0.26	-0.69	0.34	0.27	0.37	0	0.24
CCc1nc(C(N)=O)c(Nc2ccc(N3CCC(N4CCN(C)CC4)CC3)c(OC)c2)nc1NC1CCOCC1 [Gilteritinib (ASP2215)]	4.13	2.42	2.14	0.93	2.59	3.21	2.87	1.66	0.63	8.54	4.25	11.5	1.96	1.07	4.03	5.09	1.35	5.51	13.1	1.65
CN1CCN(C2CCN(C(=O)Nc3cc(Oc4ccc(NC(=O)C5(C(=O)Nc6ccc(F)cc6)CC5)c(F)c4)ccn3)CC2)CC1 [Golvatinib (E7050)]	-0.03	1.21	0.95	0.07	0.62	0.11	0.93	2.98	0.51	0.09	0.49	0.6	1.6	0.78	0.24	0.6	0.4	0.79	0.6	2.14
O=C(c1ccc(/C=C/c2n[nH]c3ccccc23)cc1)N1CCNCC1	5.18	3.06	1.43	-0.18	1.8	2.42	5.76	5.36	1.16	7.26	1.7	11.6	0.48	0.98	4.9	6.89	0.73	4.1	7.17	0.42
C=CC(=O)Nc1cccc(C)c1Nc1ncc2cc(-c3c(Cl)c(OC)cc(OC)c3Cl)ccc2n1	0.73	1.61	1.22	0.52	0.39	0.77	0.15	0.36	0.29	0.2	1.11	1.2	0.26	-0.06	0.6	0.35	0.78	0.7	1.59	0.63
